# Compounds with a hit are over-represented: about 5.2% of the library has one in this group of screens.
# SMARCA2 activ = increases SMARCA2 function in MMTV reporter cells. MG213 cells, MMTV-luciferase reporter, dexamethasone, overnight. activation, % at 9.1 µM. actives 1% (n = 370,000); in the data active means activation above about 7.8%;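 further: 0% = vehicle wells and 100% = reference activator wells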
# esBAF inh = blocks esBAF chromatin remodeling in mouse ES cells; Bmi1-luciferase knock-in reporter, 24 h; 100% = twice the neutral-well signal; reporter increase, % at 12.5 µM; actives 2% (n = 350,000); AID 602393; in the data active means activation above about 40%;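 further: 0% = median of the plate's neutral control wells and 100% = double that signal; a rise in the Bmi1 reporter signal indicates esBAF inhibition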
# NadD block = NadD (S. aureus) enzyme inhibition; purified NadD enzyme, colorimetric absorbance read-out; inhibition, % at 20 µM; actives 0.78% (n = 360,000); in the data active means inhibition above about 26%
# SKN-1 inh = inhibitors of C. elegans SKN-1 | C. elegans VP596 Pgst-4::GFP/RFP ratio, acrylamide-induced, 24 h | inhibition, % at 21.8 µM | actives 0.49% (n = 360,000);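 active means interference check ratio from 0.5 to 1.5 plus GFP to RFP signal ratio inhibition reaching or exceeding a fixed threshold, cut at about 30% in these data, passing the limit was not always enough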
# GRIN3A LBD mod = modulates the human NR3A ligand-binding domain. NR3A LBD differential scanning fluorimetry, Tm shift; 0% = protein alone, 100% = glycine-bound protein. Tm shift relative to glycine control, % at 25 µM. actives 2.5% (n = 340,000). AID 1259313;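 active means melting temperature shift of at least 10% of the positive control shift, at one fixed dose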
# Vif imaging = HIV Vif inhibition | HEK293T cells, Vif self-association by quenched fluorescence, imaging, 24 h | inhibition, % at 7.49 µM | actives 0.35% (n = 340,000); in the data active means inhibition above about 50%, passing the limit was not always enough
# An asterisk follows results filed as active; x = no result given.
SMILES,SMARCA2 activ,esBAF inh,NadD block,SKN-1 inh,GRIN3A LBD mod,Vif imaging
CCCCN(Cc1ccccc1)c1ncnc2nc[nH]c12,x,67*,2,-5,-2,0
Cc1ccccc1NCCC(=O)Nc1ccc(Cl)cc1,-1,4,-7,16,14*,-10
Cc1ccc2oc(C(=O)N3CCN(c4cccc(C)n4)CC3)c(C)c2c1,1,26,-3,-8,-1,0
COc1ccc(C2CC(=O)Oc3c(C(C)C)ccc(C)c32)cc1 (centres undefined),1,-4,-1,7,13*,1
C[C@@H]1CN([C@@H](C)CO)C(=O)c2cc(NC(=O)Nc3ccc(F)cc3)ccc2O[C@H]1CN(C)Cc1ccc(-c2ccccc2)cc1,x,2,x,x,x,x
C[C@@H]1CN([C@H](C)CO)C(=O)c2cc(NS(=O)(=O)c3cn(C)cn3)ccc2O[C@@H](C)CCCCO[C@H]1CN(C)S(=O)(=O)c1cn(C)cn1,x,2,x,x,x,x
COc1ccc(NC(=O)N(C)C[C@@H]2OCCCC[C@H](C)Oc3ccc(NC(=O)c4ccncc4)cc3C(=O)N([C@H](C)CO)C[C@@H]2C)cc1,x,1,x,x,x,x
COc1ccc2c(c1)oc(=O)c1c3ccccc3[nH]c21,0,x,3,10,21*,4
CCOC(=O)c1c(CC(C)C)csc1NC(=O)COC(=O)c1ccc(O)cc1,-3,-2,-2,9,25*,-12
CC(C)NC(=O)NCC[C@@H]1CC[C@H](NC(=O)CCN2CCCCC2)[C@H](CO)O1,x,-5,x,x,x,x
COc1ccccc1C#Cc1ccc2c(c1)O[C@@H](CN(C)C)[C@H](C)CN([C@@H](C)CO)S2(=O)=O,x,-6,x,x,x,x
COc1ccc(C(=O)/C=C/c2ccccc2)c(OC)c1,5,86*,6,14,0,-8
CC/C(=N/Nc1cccc(C)c1)c1cnnc(SC)n1,-1,x,5,-11,9,82*
Cc1ccc(C(=O)NN=Cc2ccc3c(c2)OCO3)cc1,4,48*,-2,2,-23,6
C[n+]1ccccc1/C=C/c1ccc(F)c(F)c1,1,1,18,-12,-3,-2
COc1ccc(CNC(=O)N(C)C[C@@H]2OCc3ccccc3-c3c(n(C)c4ccccc34)C(=O)N([C@@H](C)CO)C[C@@H]2C)cc1,-4,x,x,x,x,x
Cc1c(Cl)cccc1NC(=O)CCN1C(=O)C2CC=CCC2C1=O (centres undefined),-2,4,-4,28,11*,0
CCc1c(C(=O)N/N=C/c2cccs2)nnn1-c1nonc1N,-2,x,-8,-23,22*,-4
O=c1c2[nH]c3ccccc3c2ncn1C1CCCCC1,2,62*,-4,-10,-2,3
COc1cccc(NC(=O)N2C[C@@H](O)COC[C@@H]3O[C@H](CC(=O)NCCCN4CCOCC4)CC[C@H]32)c1,x,6,x,x,x,x
O=C(Nc1ccc(Oc2ncnc3cc(Cl)ccc23)nc1)Nc1cccc(C(F)(F)F)c1,-5,0,16,1,98*,-2
C[C@H](CO)N1C[C@H](C)[C@@H](CN(C)C(=O)Nc2ccc(F)cc2)OCCCC[C@H](C)Oc2ccc(NS(=O)(=O)c3ccccc3)cc2C1=O,x,9,x,x,x,x
CCSc1nnc(NC(=O)c2cccnc2)s1,3,x,-8,16,0,2
C[C@@H]1CN([C@@H](C)CO)C(=O)c2cccc(NC(=O)C3CCCCC3)c2O[C@H]1CN(C)Cc1ccc2c(c1)OCO2,x,6,x,x,x,x
COC(=O)[C@H](Cc1ccccc1)NC(=O)c1cc(COc2c(F)cccc2F)on1,2,52*,-9,22,2,-2
SMILES,SMARCA2 activ,esBAF inh,NadD block,SKN-1 inh,GRIN3A LBD mod,Vif imaging
Cc1cc(C(=O)Nc2ccc(Nc3ccccc3)cc2)ccc1[N+](=O)[O-],3,-5,-4,2,12*,2
CCC(CC)n1[nH]c(=O)cc1N,1,0,7,21,14*,28
N#C/C(=C1\CCCN1)c1ccc2ccccc2n1,1,8,-1,-8,-3,15
S=C(Nc1cccc2ccccc12)NC1CCCCC1,-1,57*,6,11,-5,-1
O=c1c(-c2ccc(Br)cc2)coc2c(CN3CCCCC3)c(O)ccc12,6,7,2,2,0,-4
O=C(Nc1ccc(Cl)cc1)c1cccs1,0,52*,-5,31,2,6
CCN1CCN(c2ncnc3c2c(-c2ccccc2)cn3-c2ccc(F)cc2)CC1,-1,x,-7,52*,-9,-2
Cc1ccc(S(=O)(=O)Nc2ccc3c(c2)C(=O)N([C@H](C)CO)C[C@H](C)[C@H](CN(C)C(=O)Nc2c(C)noc2C)O3)cc1,x,-1,x,x,x,x
CC(=O)Nc1ccc(C(=O)NCCc2ccccc2)cc1,0,x,4,-2,16*,5
COc1ccc(-c2cc(C(=O)NCC3CCCO3)on2)cc1OC (centres undefined),-4,4,-2,10,3,3
O=C(NC1CCCCCC1)C(=S)NCCc1ccccc1,-3,x,3,-11,2,1
C[C@@H]1CN([C@H](C)CO)C(=O)Cc2cc(NS(C)(=O)=O)ccc2O[C@H]1CN(C)Cc1ccccc1,x,1,x,x,x,x
Clc1ccc(Cn2nc(-c3ccccc3)nc2-c2ccccc2)cc1,2,x,4,6,-4,2
Cc1nnc(Sc2cc(NCCO)c([N+](=O)[O-])c3nonc23)s1,5,x,-3,3,-2,-1
Cc1ccc(-c2cc(C(=O)Nc3cc(C)ccc3C)[nH]n2)c(O)c1,-1,31,-2,3,-10,6
COC(=O)[C@]12CCCCC=C1N(Cc1ccc(OC)cc1)C(=O)[C@@H]2CC(=O)NCCCN1CCCC1=O,-1,x,x,x,x,x
COc1ccc(S(=O)(=O)N2CC(C(=O)O)Oc3ccccc32)cc1 (centres undefined),-4,-6,1,31*,6,7
CC(C)c1ccc(NC(=O)c2cc(Br)ccc2Br)cc1,3,72*,2,7,-4,-17
COc1ccc(OCc2cc(C(=O)N(C)Cc3cc(C)no3)no2)c(Cl)c1,5,48*,-6,8,4,-19
C[C@H]1CN([C@@H](C)CO)C(=O)c2cccc(NC(=O)Nc3ccccc3)c2O[C@H]1CN(C)Cc1ccccc1,x,6,x,x,x,x
Fc1ccc2nc(Nc3nc4c(F)cc(F)cc4s3)sc2c1,-2,x,13,2,34*,-1
